# From PubChem BioAssay (EPA / NIEHS)
# Calls of active or inactive are those of the source. Rule for the calls: active = hit-call score of the fitted dose curve at least 0.9, where 1 is the maximum; inactive = score below 0.9.
# Read-out: Monocyte Chemoattractant Protein-1 (MCP1), CCL2 (gene 6347)
# Test: BSK_hDFCGF_MCP1: BioMAP Diversity Plus: hDFCGF Assay for Monocyte Chemoattractant Protein-1 (MCP1) Biomarker Activity (AID 2284285)
# Conditions: primary human foreskin fibroblasts
# Experimental: BSK_hDFCGF is a cell-based, multiplexed-readout assay that uses foreskin fibroblast, a human skin primary cell, with measurements taken at 24 hours after chemical dosing in a 96-well plate.BSK_hDFCGF_MCP1 is an assay component measured in the BSK_hDFCGF assay. It measures MCP-1 antibody related to regulation of gene expression using ELISA technology.Data from the assay component BSK_hDFCGF_MCP1 was analyzed at the endpoint, BSK_hDFCGF_MCP1, in the positive analysis fitting direction relative to DMSO as the negative control and baseline of activity. Using a type of binding reporter, gain or loss-of-signal activity can be used to understand protein changes. To generalize the intended target to other relatable targets, this assay endpoint is annotated to the 'cytokine' intended target family, where the subfamily is 'chemotactic factor'.
# The levels of cell surface (or secreted, indicated by the prefix "s") biomarker endpoints were measured by ELISA. Overt cytotoxicity to cells in confluent adherent cultures (all systems other than the BT system) was assessed by measuring total protein levels using sulforhodamine B (SRB) staining in parallel cultures at the time of biomarker measurements, indicated as SRB endpoints. For proliferation assays for adherent cell types, individual cell types are cultured at sub-confluence and relative cell numbers quantified by SRB staining at time points optimized for each system (48 h: 3C and CASM3C systems; 72 h: BT and HDF3CGF systems; 96 h: SAg system). SRB was performed by staining cells with 0.1% SRB after fixation with 10% TCA and reading wells at 560 nm.Viability and proliferation of PBMC (T cells) was quantified by Alamar Blue reduction for the SAg and BT systems. For PBMC viability (referred to as PBMC Cytotoxicity within the assay endpoint names), cells were plated (75,000/well in a 96-well plate) and then chemical samples added for 1 h before addition of activators, SEB and TSST-1 (20 ng/mL final concentration each). Cells were incubated for 90 h. Then, Alamar Blue (20 uL/well) (Invitrogen, Cat DAL1100) was added for 6 h, and the plates were read with a fluorescence microplate reader at 546/580 nm (excitation/emission). For PBMC proliferation, cells were plated and activated as above but incubated for only 16 h prior to addition of Alamar Blue. Plates were read after 6 h.
row,SMILES,outcome
1,NCCNCCN,inactive
2,CC(=O)[C@H]1CC[C@H]2[C@@H]3CC=C4C[C@@H](O)CC[C@]4(C)[C@H]3CC[C@]12C,inactive
3,Cc1cc(C2(c3cc(C)c(O)cc3C)OS(=O)(=O)c3ccccc32)c(C)cc1O,inactive
4,OC1OC[C@@H](O)[C@H](O)[C@H]1O (some centres not stated),inactive
5,C=CCOC(=O)CCC1CCCCC1,inactive
6,CCC(=O)OCc1ccccc1,inactive
7,CC(=O)OCCC(C)CC(C)(C)C (configuration not stated),inactive
8,CC[Si](OC(C)=O)(OC(C)=O)OC(C)=O,inactive
9,COc1cc(C=O)ccc1OC(=O)C(C)C,inactive
10,OC[C@H]1O[C@H](O[C@]2(CCl)O[C@H](CCl)[C@@H](O)[C@@H]2O)[C@H](O)[C@@H](O)[C@H]1Cl,inactive
11,C[C@H]1C[C@@H]2[C@H]([C@@H](O)C[C@@]3(C)[C@H]2CC[C@]3(O)C(=O)CO)[C@@]2(C)C=CC(=O)C=C12,inactive
12,Nc1cc([N+](=O)[O-])ccc1O,inactive
